Assay results: article PMC13494018
A number with no mark means an inactive call. How the calls were made is not given here.

Molecular target: CD276, Q5ZPR3
Sequence (Q5ZPR3 whole entry): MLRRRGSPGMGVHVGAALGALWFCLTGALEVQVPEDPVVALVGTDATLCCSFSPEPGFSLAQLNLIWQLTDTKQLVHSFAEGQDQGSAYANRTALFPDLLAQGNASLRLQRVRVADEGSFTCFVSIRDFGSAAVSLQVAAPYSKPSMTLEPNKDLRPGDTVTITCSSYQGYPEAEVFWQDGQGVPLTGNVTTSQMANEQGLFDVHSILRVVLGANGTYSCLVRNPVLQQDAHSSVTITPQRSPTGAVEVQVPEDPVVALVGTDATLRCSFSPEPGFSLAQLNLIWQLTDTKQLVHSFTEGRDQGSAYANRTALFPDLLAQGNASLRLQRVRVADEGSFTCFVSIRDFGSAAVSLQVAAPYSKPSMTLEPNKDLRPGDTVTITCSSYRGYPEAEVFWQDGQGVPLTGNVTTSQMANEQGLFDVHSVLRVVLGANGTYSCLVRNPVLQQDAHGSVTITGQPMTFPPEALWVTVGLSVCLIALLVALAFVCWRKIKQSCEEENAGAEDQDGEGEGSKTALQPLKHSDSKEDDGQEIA

| Binder | binding in a display sort |
| --- | --- |
| d1r8_design_ppi_667_dldesign_0_cycle0_af2pred (protein) SAAAAAALAAARATAVAALTAGTGLAPEEAAALAAAMTDDQIFAIANLNAANPAAGQALAANLAAQVRRELA | not found |
| d1r8_design_ppi_906_dldesign_0_cycle1_af2pred (protein) AAEAAERADRGQGTLIAMEAEARLAAIAKAHPEVAALAAAAAERVRAAAPLPAAEVRAVAERELAEVEAALAAA | not found |
| d1r8_design_ppi_923_dldesign_0_cycle0_af2pred (protein) AAEMAATAAYVSEVAARAQAEDPSLGPEVNRLFALLARAGAAYAADPAAGAAVAAEARAYAEELDKRLEAAL | not found |
| d1r8_design_ppi_870_dldesign_0_cycle1_af2pred (protein) EAEANQQAMNLLMRAAALQPRDREKAREAVEEGRKVAKDEETKKLLEEAVKALDGDVDEAIAVLLETAKKISERAREAAA | not found |
| d1r11_design_ppi_238_dldesign_0_cycle0_af2pred (protein) AAAAAAAAAAAALAEAAARAAAATDVTTKVGAALTAQNPSVKPITDAAVEKMKQAAAVVADPAKAAAYQKEAGDLLTQALRQVAAARR | not found |
| d1r8_design_ppi_843_dldesign_0_cycle0_af2pred (protein) AEEARRAEAAARLEAAVAAGQATLVEVNKAAAATGDAALAEAALALSRAIAEGRRLGREGRYEEGAALVEAATKAAKATLAA | not found |
| d1r8_design_ppi_647_dldesign_0_cycle0_af2pred (protein) KEELVKQAESLEKFAKLAAEGASPEAKPLFEKAAEKFRKAAEAAKENPEEGEKLMAEGRKLLAEGMRLEIQLR | not found |
| d1r8_design_ppi_735_dldesign_0_cycle1_af2pred (protein) SEAAEKALKAVEAAIEVVETGTPEEALAATKAAAEVAKKAAEAAGNLGAQIKATADAAVKATAADKAAGLAKLRTLATLLRAYAEA | not found |
| d1r8_design_ppi_849_dldesign_0_cycle0_af2pred (protein) DDAAKAAELTALVLEEEAADPVRAGEVGAARARELGLSAAGILAVLDRVVAEAAPSGETVRALMRAAIEAAQA | not found |
| d1r8_design_ppi_886_dldesign_0_cycle1_af2pred (protein) AKAAELAAEGKALAEQLAKEGAADGEKGIELLKQGSALVRELEALGAEDPEYAEAAKAAQAALQAAVAAFAAASIAKAAAA | not found |
| d1r8_design_ppi_791_dldesign_0_cycle0_af2pred (protein) SENEKKLEEVKKKLEEAKKAAEEDPKAGAALAIETIELAKKAAEEAKKNGDEKTAEEANKLAHEAMKLAAKALAKAAA | not found |
| d1r8_design_ppi_811_dldesign_0_cycle1_af2pred (protein) AEEEEAERAREEAKESLLAARDTAVGILTAAGLTDKAKEVEKYAEEALKEAEKLTPEEAAKLYGEAANRILTDTIAAASAAVA | not found |
| d1r11_design_ppi_170_dldesign_0_cycle0_af2pred (protein) ASPEELTLTARALAFAGGSPEWRPLLQEAIAAYATAEASDPATGAAARAKADAITAELVERYRAAEAAEAAAAA | not found |
| d1r8_design_ppi_824_dldesign_0_cycle1_af2pred (protein) AEAERRRAEVLALFDEAVAAGSPELARAAAERAAELNPERAEDIRQQGEIAAALMPFSPRAARALMRTVAA | not found |
| d1r8_design_ppi_742_dldesign_0_cycle1_af2pred (protein) AAAAAAKAAAAAAAQAALRSLRDLAARAKAAEAAGDPEAAAKYRAAAEQWADIAIASAKQAGTEATVAAEAAALLAA | not found |
| d1r11_design_ppi_301_dldesign_0_cycle0_af2pred (protein) SLLEEAKKLAEELKELLKKAKEALADPEKAKELIKKAEEANKKLVELAVEAAKAGDHESAALANRAALEGQRKIAEIKAQLAA | not found |
| d1r11_design_ppi_189_dldesign_0_cycle1_af2pred (protein) AAAEKAKLGFQLLNQLQKAQQAVAAGAAAGATAAEFEALAAQAQKAKEEGKQTILADTVQAAADVVIAAARAAAAAAKARAA | not found |
| d1r8_design_ppi_832_dldesign_0_cycle0_af2pred (protein) AAEAAALKAQIEAAIAQMREETRRAAERDVEEGGRVASAATQQITKLVSQLAKVDPAAGAEAMALLTEAMREVQAYLDAERAARA | not found |
| d1r8_design_ppi_790_dldesign_0_cycle0_af2pred (protein) AAAAAQAATATAIRSRGTNRMLTRILALPASASEAELRAIVEEEAERARAEMLAAGVSPELAEAAVEHILRIGEQAIAAR | not found |

| Binder | binding in a display sort |
| --- | --- |
| d1r8_design_ppi_744_dldesign_0_cycle1_af2pred (protein) STAEKAVKLVEETAKKGIAEAKADPAKVPAAAKELAKKGKEAAKLIGSTGLAVGIGNLAKTAIAFPEQAPDYFASAAALAKEVAE | not found |
| d1r8_design_ppi_811_dldesign_0_cycle0_af2pred (protein) AQEAADQAAFEAAKAGLEKATEAAVGMLEALGEEEAAKEVREFAEKAKKEAEKLTPKEGAELYGKAANEILRRTSQVAAQAVA | not found |
| d1r8_design_ppi_934_dldesign_0_cycle1_af2pred (protein) ASPLERAESLREFLHTVADAMAKNVGAEGQKVADAAKAAGDAAVAAARAAGTPEAYEAARDTLRALTADVIKAYMAALS | not found |
| d1r8_design_ppi_590_dldesign_0_cycle1_af2pred (protein) LEEVKKKLKELAELAKSAGKWNPETGKQVVKSLLRVAESEAKRLAGDPEAAEKVKKYGEELAKEAEKEIKEVAAA | not found |
| d1r8_design_ppi_934_dldesign_0_cycle0_af2pred (protein) ASALARAESQLAFLNTVADAMATQTGEEGAKIAAEAKAAGDAALAAAKASGTPAAYEAATAQLNALTAQVQRETMARLA | not found |
| d1r8_design_ppi_723_dldesign_0_cycle1_af2pred (protein) EEAQKKIKELGEKAAELAKKNVEEGAEALKEAAKLAAKAQPASAEQILKHGEAVAERAKTLSPEEAATLVRNAGKVFAQL | not found |
| d1r8_design_ppi_616_dldesign_0_cycle1_af2pred (protein) DAAREAALKEAKEEFEKAEKEAEEAIKAAKDDPEAQKKLKELRESAKAALENAEKTKADVTTYKGVKALARMLLQTAEGVKKAAEA | not found |
| d1r8_design_ppi_838_dldesign_0_cycle1_af2pred (protein) NAGELLGKALELLEEASRLAKEDYEKAKEAAEKAIEYAEKAAAADPAHAPALVAVKSAARNIIEQAKKNEAARKAA | not found |
| d1r8_design_ppi_661_dldesign_0_cycle1_af2pred (protein) DVVAEARELAARAEEAAERARADPAASQEVVDLFRQAAGYARNALLLAEGTPESQAQAARLLERARRLFEEAERRFRADVAAAA | not found |
| d1r8_design_ppi_616_dldesign_0_cycle0_af2pred (protein) DAERQAALEEAKKEAERAKKAAEEAIKAAAKDPEAQKKLEEARENLEAALKWAEETNGDVTTWKGVTALARMVLQAAEGIKKKAEA | not found |
| d1r11_design_ppi_310_dldesign_0_cycle1_af2pred (protein) EAAAAAALTAKAQALYAKYVAAAKAAQAALAGTEAHKEIAALLAQAEAAADDIGLALALASTAANLAAAKLAAALA | not found |
| d1r11_design_ppi_223_dldesign_0_cycle1_af2pred (protein) AAEAQALAAQAKKLADEAAKEAASPKSGELLGKAIELAMQANTLDPALGGQLSKYIAATAAAAAAKAAAEAAA | not found |
| d1r8_design_ppi_679_dldesign_0_cycle0_af2pred (protein) AEAQKLLEKAKKLAEEAKKIAKESGDEEAKRIAEGAKKMAELAKAALAAGDSAAAMQAYLAGVKTLYEAAKEEAKRKA | not found |
| d1r8_design_ppi_953_dldesign_0_cycle1_af2pred (protein) SAAAELALKSLQAALAAAKAAAKAYGPAAAEAHLKNALLLADSYAAATDAAAGAALKAKVEAEAAAAMAAV | not found |
| d1r11_design_ppi_322_dldesign_0_cycle0_af2pred (protein) DTAEKAREVAKKAVEVAKEAAEKDPRAQAVYETAKIVAEGVEALVAAGQTELALRQAETQLKIAEKVLKEVLA | not found |
| d1r8_design_ppi_889_dldesign_0_cycle1_af2pred (protein) AMAAAIAAVAASARAAAAIGRADPAAAPGAAAFLDVAAETLAALAKADPAHAAQANAAAAEARATAAELRAAAAA | not found |
| d1r8_design_ppi_716_dldesign_0_cycle1_af2pred (protein) AVEAALAEARAVLERAKEAAKRLKEVGTPEEQKLAEELVALGETALKQAEADGTLATARGALAAARLALQGLEGLLERALARRAAAA | not found |
| d1r8_design_ppi_780_dldesign_0_cycle1_af2pred (protein) AAATLAALTAAFGRLVELGAEAIRANPALAPEVNKLLGTASKAAIAGIRDPSLAEAALKTIEAQLKKVEELLKKAK | not found |
| d1r11_design_ppi_51_dldesign_0_cycle1_af2pred (protein) AEVEKKAKEAKKKVEEAKKKMEEAEKAGDAEALRKAAAEANKKAIELASAALAEKDAETAKALAEAAQKLVEIALRANEAMAKLER | not found |
